Assay results: PubChem BioAssay (NCI)
About 83,000 compounds went through this panel and 20% of them were active in at least one assay; those are over-represented in the sample as a whole.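 The endpoint reported here, percent growth, reads 100 for growth as untreated, 0 for no net growth and -100 for all cells dead.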 A number with no mark means an inactive call. Activity calls are given as the source filed them.

Each molecule was assayed on HOP-92 NSCLC (assay: NCI-60 one-dose screen, 48 h (100 = growth as untreated, 0 = no growth, -100 = all killed)). Settings: 10 µM unless noted.
Procedure: Growth inhibition of the HOP-92 human Non-Small Cell Lung tumor cell line is measured as a screen for anti-cancer activity. Cells are grown in 96 well plates and exposed to the test compound for 48 hours. Compounds are tested at a single concentration, which is 10^-5 M for most compounds. The reported endpoint is percent growth (GI% or GIPRCNT), where numbers from 0 - 100% represent growth inhibition, and numbers from -100% - 0 represent cell death. For example, a value of 40 represents 60% growth inhibition. A value of 0 means no net growth occurred over the course of the experiment. A value of -40 indicates 40% of cells at the beginning of the experiment died by the end of the experiment. A value of -100 means all cells are dead at the end of the experiment.
NCI-60 Human Tumor Cell Lines Screen was performed using the standard one-dose NCI protocol, which is described in more detail at https://dtp.cancer.gov/discovery_development/nci-60/default.htm.
Compounds with GIPRCNT values below 10 were considered active. Activity score was based on GIPRCNT using the following formula: […]
Score is 0 for GIPRCNT values of 100 or above, 50 for GIPRCNT values of 0, and 100 for GIPRCNT values of -100.

Going from `CCc1ccc(CCCC(=O)O)cc1` to `CCN(CC)CCn1c2ccc(O)cc2c2sc3cc(O)ccc3c(=O)c21`, the growth falls from 91.1% to 60.5%.

Compared with `CN(c1cc2ncc(=O)[nH]c2cc1NC(N)=NCc1ccc(Cl)cc1)C1CCCCC1`, `COc1cc(NS(=O)(=O)c2ccc(-c3cnc(C4CC4)o3)cc2)ccc1F` is higher in growth: 28% for the first, 33.8% for the second.

Going from `CN(C)CC1CCC(CN(C)C)C1=O` (stereo not given) to `C#CCNC(=O)[C@H](CC)[C@H]1CC[C@H](C)[C@H]([C@@H](C)[C@H](O)[C@H](C)C(=O)[C@H](CC)C2O[C@]3(C=CC(=O)[C@]4(CC[C@@](C)([C@H]5CC[C@](O)(CC)[C@H](C)O5)O4)O3)[C@H](C)C[C@@H]2C)O1` (stereo not given in full), the growth falls from 100% to 13.2%.

First: Nc1nc(N)c(-c2ccc(Cl)c(Cl)c2)c(CBr)n1
Second: N=C(N)c1ccc(-c2ccc(-c3ccc(Cl)c(Cl)c3)s2)nc1
The growth of the first is higher: 99% for the first, 77.3% for the second.

Compared with `COc1ccc(NC(=O)c2sc3nc(C)c(C(=O)/C=C/c4ccccc4)cc3c2N)cc1`, `Cc1nc2sc(C(=O)Nc3ccc(Br)cc3)c(N)c2cc1C(O)c1ccccc1` (stereo not given) is lower in growth: 109% for the first, 77% for the second.

Going from `CC(C)(C)CC(C)(C)NC(=O)Nc1ncccc1OCc1ccccc1` to `O=C(/C=C/c1ccccc1)Nc1ncc(Cc2ccccc2Cl)s1`, the growth falls from 87.7% to 65.1%.

Compared with `COC(=O)c1nc(-c2ccc(C)cc2)oc1S(=O)(=O)c1cccc(OC)c1`, `COc1ccc(C(=O)N2c3ccccc3Sc3ccccc32)c(OC)c1` is lower in growth: 79.6% for the first, 31.3% for the second.

Going from `CCCCNCCCCCNc1cc(OC)cc2cccnc12` to `O=C(Nc1cccc(Cl)c1)Nc1cccc(Cn2c(=O)[nH]c3ccc(Oc4ncccn4)cc3c2=O)c1`, the growth falls from 49.2% to 43.7%.

First: Cn1ccnc1C(=O)/C=C/c1ccc(C(=O)Nc2ccccc2O)cc1
Second: CC(=O)c1c(C)nc(SCC(=O)Nc2cccc(O)c2)n1-c1ccc(Cl)cc1
The growth of the first is lower: 81.4% for the first, 100% for the second.

Compared with `NC(=O)c1cccc(-n2ccc3cc(NC(=O)c4ccc(N5CCOCC5)c(C(F)(F)F)c4)ccc32)n1`, `COc1ccc(C(O)c2cc3c(N)c(C(=O)Nc4cccc(Br)c4)sc3nc2C)cc1` (stereo not given) is lower in growth: 66.8% for the first, 24.7% for the second.

First: CC(=O)O[C@H]1CC2CCC3C(CC[C@@]4(C)C3C[C@H]([N+]3(C)CCCCC3)[C@@H]4OC(C)=O)[C@@]2(C)C[C@@H]1N1CCCCC1 (stereo not given in full)
Second: CCOC(=O)c1cc2c(n1Cc1cc(OC)c(OC)c(OC)c1)-c1nc(N)sc1CCC2
The growth of the first is higher: 86.5% for the first, 42% for the second.

First: COc1ccc(C(C)=O)cc1S(=O)(=O)Nc1c(N)nc(SC)[nH]c1=O
Second: CCn1cc(C(=O)NNC(=S)Nc2ccc(C)cc2)c(=O)c2ccc(C)nc21
The growth of the first is higher: 115% for the first, 95.1% for the second.

Compared with `c1ccc(Cn2cc3c(c2)-c2oncc2CC3)cc1`, `Cn1cc(-c2csc(-c3c[nH]c4ccccc34)n2)c2cnccc21` is higher in growth: 65.4% for the first, 72.7% for the second.

Compared with `N#CC1=C(N)Oc2c(ccc3ccccc23)C1c1ccccc1` (stereo not given), `CSc1oc(C)nc1[P+](c1ccccc1)(c1ccccc1)c1ccccc1` is higher in growth: 38.2% for the first, 59.9% for the second.

Compared with `CCCC/C=C/[C@@H]1C[C@H]1CCO`, `O=C1/C(=C/c2cn(-c3ccccc3)nc2-c2ccccc2)SC(=S)N1C1CCCCC1` is lower in growth: 96.5% for the first, 46.9% for the second.

In the case of `Cc1c(O)cc(-c2cnc(Nc3ccccc3)s2)c(O)c1C`, the growth is reported as -64.4% (active).
`COC1/C=C/OC2(C)Oc3c(C)c(O)c4c(O)c(c(/C=N/Nc5ccc([N+](=O)[O-])cc5[N+](=O)[O-])c(O)c4c3C2=O)NC(=O)C(C)=C/C=C/C(C)C(O)C(C)C(O)C(C)C(OC(C)=O)C1C` (stereo not given) was tested, and the growth was -60.8% (active).
With `Cc1ccc(-c2nc(N3CCCNCC3)c3oc(-c4ccccc4)nc3n2)cc1` the growth was -27.1% (active).
With `COc1cc(-c2nccc3[nH]c(-c4ccc5cc[nH]c5c4)nc23)cc(OC)c1OC` the growth was -8.58% (active).
In the case of `OB1OCc2cc(/C=C/c3cccc(C(F)(F)F)c3)ccc21`, the growth is reported as -27.9% (active).
`COc1cc(OC)c(/C=C/C(=O)c2c(OC)cccc2OC)c(OC)c1` was tested, and the growth was -1.46% (active).
`O=C1/C(=C\c2ccc3nccnc3c2)SC(=S)N1CCc1ccc(O)cc1` was tested, and the growth was -3.77% (active).
In the case of `COC12C=C/C(=C(/C(=O)OCc3ccncc3)C(=O)CCCCCCCCC3(OC)C=C/C(=C(/C(=O)OCc4ccncc4)C(=O)CCCCCCCC1)O3)O2`, the growth is reported as -48.9% (active).
With `Oc1c(I)cc(I)cc1CNCCN(Cc1ccccn1)Cc1ccccn1` the growth was -61.8% (active).
With `CCCCCCCCCc1ccc(OCCOCCOCCOCCOCCOCCOCCOCCOCCO)cc1` the growth was -9.71% (active).
